The values below come from PubChem BioAssay (EPA / NIEHS).

Assay [1] concerns the target Retinoic acid receptor RXR-alpha (Homo sapiens) (UniProt P19793). Briefly: OT_NURR1_NURR1RXRa_0480: Odyssey Thera (OT) 8-hour HEK293T Protein Complementation Assay for Nurr1/retinoid X receptor (RXR) (AID 2283385). In a few lines:
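Interaction of bait and prey reconstitutes a functional reporter, whose fluorescence was measured in HEK293T cells dosed with compound for 8 hours. Signal gain relative to DMSO defined the single endpoint.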

For assay [2] the target is unchanged. Kind of assay: OT_NURR1_NURR1RXRa_1440: Odyssey Thera (OT) 24-hour HEK293T Protein Complementation Assay for Nurr1/retinoid X receptor (RXR) (AID 2283386). The procedure, abridged: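 Steps: fragment-tagged Nurr1 and RXRα expressed in HEK293T; compounds added; after 24 h, complemented reporter quantified by fluorescence intensity; signal increase over DMSO fitted as the single endpoint.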

The target in assay [3] is Peroxisome proliferator-activated receptor gamma (Homo sapiens) (UniProt P37231). Kind of assay: OT_PPARg_PPARgSRC1_1440: Odyssey Thera (OT) 24-hour Protein-Complementation Assay for Peroxisome Proliferator-activated Receptor Gamma/ SRC-1 Co-activator (AID 2283388). In a few lines: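 HEK293T transiently transfected with PPARg/SRC-1 split-Venus YFP fusions 48 h before dosing, then treated 24 h at 37C. Fixed cells imaged; nuclear/cytoplasmic 488 nm fluorescence ratio, gain of signal versus DMSO.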

Read-out in assay [4]: Tumor necrosis factor receptor superfamily member 6 (Homo sapiens) (UniProt P25445)
Briefly: LTEA_HepaRG_FAS: Life Technologies and Expression Analysis (LTEA) Assay for Fas cell surface death receptor (FAS) using HepaRG (AID 2283447; active = hit-call score of the fitted dose curve at least 0.9, where 1 is the maximum; inactive = score below 0.9). As to conditions: mRNA level, 48 h; actives raise or lower the signal. The procedure, abridged: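 Differentiated HepaRG cells in serum-free induction medium were exposed 48 h to 8 half-log concentrations up to 100 uM in 0.5% DMSO, in duplicate. FAS mRNA was measured by qRT-PCR normalised to ACTB, GAPDH and POLR2A; bidirectional fit versus DMSO.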

Read-out in assay [5]: Fatty acid synthase (Homo sapiens) (UniProt P49327)
Briefly: LTEA_HepaRG_FASN: Life Technologies and Expression Analysis (LTEA) Assay for Fatty Acid Synthase (FASN) using HepaRG (AID 2283448; active = hit-call score of the fitted dose curve at least 0.9, where 1 is the maximum; inactive = score below 0.9;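 for AC50: differentiated human HepaRG liver cells in serum-free induction medium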). As to conditions: mRNA level, 48 h; actives raise or lower the signal. The procedure, abridged:
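Cells were plated, cultured 48 h, switched to serum-free induction medium, then dosed in duplicate (max 100 uM, half-log dilutions, 0.5% DMSO) for 48 h. RNA was then isolated and FASN quantified by qRT-PCR.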

Read-out in assay [6]: Cyclin D2 (CCND2), CCND2 (gene 894)
Briefly: LTEA_HepaRG_CCND2: Life Technologies and Expression Analysis (LTEA) Assay for Cyclin D2 (CCND2) using HepaRG (AID 2283449; active = hit-call score of the fitted dose curve at least 0.9, where 1 is the maximum; inactive = score below 0.9;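 note: CCND2 transcript measured by TaqMan qRT-PCR and normalised to three housekeeping genes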). The settings on record: mRNA level, 48 h; actives raise or lower the signal. In a few lines: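 HepaRG, 48 h dosing, 8-pt half-log curve from 100 uM, 0.5% DMSO; duplicate wells. Readout: CCND2 transcript by microfluidic qRT-PCR, housekeeping-normalised; bidirectional fit vs DMSO baseline.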

Read-out in assay [7]: Cyclin Dependent Kinase Inhibitor 1A (CDKN1A), CDKN1A (gene 1026)
Kind of assay: LTEA_HepaRG_CDKN1A: Life Technologies and Expression Analysis (LTEA) Assay for Cyclin Dependent Kinase Inhibitor 1A (CDKN1A) using HepaRG (AID 2283450; active = hit-call score of the fitted dose curve at least 0.9, where 1 is the maximum; inactive = score below 0.9). As to conditions: mRNA level, 48 h; actives raise or lower the signal. In a few lines: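 Differentiated HepaRG cells in serum-free induction medium, exposed 48 h in duplicate to eight half-log concentrations up to 100 uM in 0.5% DMSO. mRNA measured by TaqMan qRT-PCR, normalized to ACTB, GAPDH, POLR2A; bidirectional fit versus DMSO.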

Assay [8] addresses Peroxisome proliferator-activated receptor gamma (Homo sapiens) (UniProt P37231). Briefly: OT_PPARg_PPARgSRC1_0480: Odyssey Thera (OT) 8-hour Protein-Complementation Assay for Peroxisome Proliferator-activated Receptor Gamma / SRC-1 Co-activator (AID 2283387). In a few lines: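 Read-out: 488 nm N/C fluorescence ratio from complemented Venus YFP fragments, ≥350 cells per image, gain-of-signal fitted against DMSO baseline. Fusions of PPARg/SRC-1 with IFP1/IFP2 expressed transiently in HEK293T; compounds applied 8 h.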

Assay [9] can be described thus: CEETOX_H295R_11DCORT: CeeTox H295R High-throughput Steroidogenesis Assay for 11-Deoxycortisol (11DCORT) (AID 2283432; active = hit-call score of the fitted dose curve at least 0.9, where 1 is the maximum; inactive = score below 0.9). As to conditions: actives raise or lower the signal. The procedure, abridged:
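H295R cells; 10 uM forskolin prestim 48 h; compound in 0.1% DMSO 48 h; media extracted with MTBE; 11-deoxycortisol by LC-MS/MS, 7-point standard curve; gain/loss vs DMSO baseline; viability by MTT in same wells.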

Assay [10] is described as follows: CEETOX_H295R_OHPREG: CeeTox H295R High-throughput Steroidogenesis Assay for OH-Pregnenolone (OHPREG) (AID 2283434; active = hit-call score of the fitted dose curve at least 0.9, where 1 is the maximum; inactive = score below 0.9). As to conditions: actives raise or lower the signal. In a few lines:
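H295R, 10 uM forskolin pre-stim 48 h; test chemical 48 h, 0.1% DMSO final. MTBE extraction, reverse-phase C18 HPLC-ESI+ MS/MS of medium. Gain/loss vs DMSO; viability by MTT in same wells.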

A short description of assay [11]: CEETOX_H295R_OHPROG: CeeTox H295R High-throughput Steroidogenesis Assay for OH-Progesterone (OHPROG) (AID 2283435; active = hit-call score of the fitted dose curve at least 0.9, where 1 is the maximum; inactive = score below 0.9;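 for AC50: human adrenal H295R cells primed 48 h with 10 µM forskolin; 17alpha-hydroxyprogesterone secreted into medium measured by HPLC-MS/MS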). As to conditions: actives raise or lower the signal. In a few lines:
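Steps: seed H295R cells and adhere overnight; stimulate with 10 uM forskolin for 48 h; replace with chemical-containing medium (0.1% DMSO) for 48 h; extract medium with MTBE; quantify 17alpha-hydroxyprogesterone by reverse-phase C18 HPLC-MS/MS against a 7-point curve.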

The nature of assay [12]: CEETOX_H295R_ANDR: CeeTox H295R High-throughput Steroidogenesis Assay for Androstenedione (ANDR) (AID 2283436; active = hit-call score of the fitted dose curve at least 0.9, where 1 is the maximum; inactive = score below 0.9;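 note: human H295R adrenal cells exposed for 48 h with androstenedione measured in medium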). The settings on record: actives raise or lower the signal. In a few lines: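 48 h chemical exposure, H295R cells, DMEM/F12 + ITS+ and Nu-Serum. Medium androstenedione: MTBE extraction, C18 reverse-phase HPLC, ESI+ MS/MS. Fit bidirectional vs DMSO; MTT viability in same wells.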

The nature of assay [13]: CEETOX_H295R_CORTIC: CeeTox H295R High-throughput Steroidogenesis Assay for Corticosterone (CORTIC) (AID 2283437; active = hit-call score of the fitted dose curve at least 0.9, where 1 is the maximum; inactive = score below 0.9;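 note: corticosterone secreted into medium quantified by mass spectrometry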). The settings on record: actives raise or lower the signal. The procedure, abridged: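 48 h forskolin (10 uM) prestim, then 48 h chemical exposure, final DMSO 0.1%. Readout: corticosterone in medium by LC-MS/MS after MTBE extraction. Gain/loss fit vs DMSO; MTT viability in same wells.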

The nature of assay [14]: CEETOX_H295R_CORTISOL: CeeTox H295R High-throughput Steroidogenesis Assay for Cortisol (AID 2283438; active = hit-call score of the fitted dose curve at least 0.9, where 1 is the maximum; inactive = score below 0.9). The settings on record: actives raise or lower the signal. The procedure, abridged: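 Cortisol synthesis by H295R cells is measured 48 h after chemical dosing, following a 48 h stimulation with 10 uM forskolin. Hormone is extracted and quantified by HPLC-MS/MS, and activity is fitted bidirectionally against the DMSO control.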

Assay [15] can be described thus: CEETOX_H295R_DOC: CeeTox H295R High-throughput Steroidogenesis Assay for DOC (AID 2283439; active = hit-call score of the fitted dose curve at least 0.9, where 1 is the maximum; inactive = score below 0.9). As to conditions: actives raise or lower the signal. In a few lines: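 Steps: seed H295R, adhere overnight; 10 uM forskolin 48 h; replace with chemical medium (0.1% DMSO) 48 h; collect medium, MTBE extraction, HPLC-MS/MS for DOC. Viability then checked by MTT; cytotoxic chemicals diluted until viability ≥70%.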

Assay [16] is described as follows: CEETOX_H295R_ESTRADIOL: CeeTox H295R High-throughput Steroidogenesis Assay for Estradiol (AID 2283440; active = hit-call score of the fitted dose curve at least 0.9, where 1 is the maximum; inactive = score below 0.9;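 note: estradiol secreted into medium quantified by LC-MS/MS after dansyl derivatisation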). As to conditions: actives raise or lower the signal. The procedure, abridged:
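H295R cells pre-stimulated 48 h with 10 uM forskolin, then exposed 48 h to chemical in 0.1% DMSO. Medium estradiol quantified by MTBE extraction, dansyl derivatisation and HPLC-MS/MS; bidirectional fit versus DMSO; MTT viability required >/=70%.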

A short description of assay [17]: CEETOX_H295R_ESTRONE: CeeTox H295R High-throughput Steroidogenesis Assay for Estrone (AID 2283441; active = hit-call score of the fitted dose curve at least 0.9, where 1 is the maximum; inactive = score below 0.9;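 for AC50: human adrenal H295R cells prestimulated with forskolin for two days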). As to conditions: actives raise or lower the signal. The procedure, abridged:
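Estrone secreted into medium quantified by LC-MS/MS after dansyl chloride derivatization, following 48 h chemical exposure (0.1% DMSO final) of forskolin-prestimulated (10 uM, 48 h) H295R cells; gain or loss fitted against DMSO; MTT viability in same wells.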

The nature of assay [18]: CEETOX_H295R_PROG: CeeTox H295R High-throughput Steroidogenesis Assay for Progesterone (PROG) (AID 2283442; active = hit-call score of the fitted dose curve at least 0.9, where 1 is the maximum; inactive = score below 0.9;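 for AC50: human H295R adrenal cells primed with 10 µM forskolin before dosing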). The settings on record: actives raise or lower the signal. The procedure, abridged: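 H295R adrenal cells prestimulated 48 h with 10 uM forskolin, then exposed 48 h to test chemical in 0.1% DMSO. Progesterone in medium quantified by HPLC-MS/MS after MTBE extraction; viability checked by MTT in same wells.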

In assay [19] the target is Bile acid receptor (Homo sapiens) (UniProt Q96RI1). Briefly: OT_FXR_FXRSRC1_0480: Odyssey Thera (OT) 8-hour HEK293T Protein-Complementation Assay for Farnesoid X receptor/SRC-1 Co-activator (AID 2283383). In a few lines: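 PCA, HEK293T, 8 h compound exposure; FXR–SRC-1 binding reconstitutes split reporter; fluorescence intensity; positive-direction fit vs DMSO.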

SMILES strings stand for the structures. “And” between values parts separate entries of the source, which are not always exact repeats. Identical values can stand only once. Records with an inconclusive call do not appear. Where a structure was tested more than once in an assay, its records may differ in their call. The source made the active and inactive calls. Rule for the calls, unless noted: active = hit-call score of the fitted dose curve at least 0.9, where 1 is the maximum; inconclusive = response in the unintended direction; inactive = score below 0.9.

Chain of Fatty acid synthase (Homo sapiens) (P49327 whole entry, looked up): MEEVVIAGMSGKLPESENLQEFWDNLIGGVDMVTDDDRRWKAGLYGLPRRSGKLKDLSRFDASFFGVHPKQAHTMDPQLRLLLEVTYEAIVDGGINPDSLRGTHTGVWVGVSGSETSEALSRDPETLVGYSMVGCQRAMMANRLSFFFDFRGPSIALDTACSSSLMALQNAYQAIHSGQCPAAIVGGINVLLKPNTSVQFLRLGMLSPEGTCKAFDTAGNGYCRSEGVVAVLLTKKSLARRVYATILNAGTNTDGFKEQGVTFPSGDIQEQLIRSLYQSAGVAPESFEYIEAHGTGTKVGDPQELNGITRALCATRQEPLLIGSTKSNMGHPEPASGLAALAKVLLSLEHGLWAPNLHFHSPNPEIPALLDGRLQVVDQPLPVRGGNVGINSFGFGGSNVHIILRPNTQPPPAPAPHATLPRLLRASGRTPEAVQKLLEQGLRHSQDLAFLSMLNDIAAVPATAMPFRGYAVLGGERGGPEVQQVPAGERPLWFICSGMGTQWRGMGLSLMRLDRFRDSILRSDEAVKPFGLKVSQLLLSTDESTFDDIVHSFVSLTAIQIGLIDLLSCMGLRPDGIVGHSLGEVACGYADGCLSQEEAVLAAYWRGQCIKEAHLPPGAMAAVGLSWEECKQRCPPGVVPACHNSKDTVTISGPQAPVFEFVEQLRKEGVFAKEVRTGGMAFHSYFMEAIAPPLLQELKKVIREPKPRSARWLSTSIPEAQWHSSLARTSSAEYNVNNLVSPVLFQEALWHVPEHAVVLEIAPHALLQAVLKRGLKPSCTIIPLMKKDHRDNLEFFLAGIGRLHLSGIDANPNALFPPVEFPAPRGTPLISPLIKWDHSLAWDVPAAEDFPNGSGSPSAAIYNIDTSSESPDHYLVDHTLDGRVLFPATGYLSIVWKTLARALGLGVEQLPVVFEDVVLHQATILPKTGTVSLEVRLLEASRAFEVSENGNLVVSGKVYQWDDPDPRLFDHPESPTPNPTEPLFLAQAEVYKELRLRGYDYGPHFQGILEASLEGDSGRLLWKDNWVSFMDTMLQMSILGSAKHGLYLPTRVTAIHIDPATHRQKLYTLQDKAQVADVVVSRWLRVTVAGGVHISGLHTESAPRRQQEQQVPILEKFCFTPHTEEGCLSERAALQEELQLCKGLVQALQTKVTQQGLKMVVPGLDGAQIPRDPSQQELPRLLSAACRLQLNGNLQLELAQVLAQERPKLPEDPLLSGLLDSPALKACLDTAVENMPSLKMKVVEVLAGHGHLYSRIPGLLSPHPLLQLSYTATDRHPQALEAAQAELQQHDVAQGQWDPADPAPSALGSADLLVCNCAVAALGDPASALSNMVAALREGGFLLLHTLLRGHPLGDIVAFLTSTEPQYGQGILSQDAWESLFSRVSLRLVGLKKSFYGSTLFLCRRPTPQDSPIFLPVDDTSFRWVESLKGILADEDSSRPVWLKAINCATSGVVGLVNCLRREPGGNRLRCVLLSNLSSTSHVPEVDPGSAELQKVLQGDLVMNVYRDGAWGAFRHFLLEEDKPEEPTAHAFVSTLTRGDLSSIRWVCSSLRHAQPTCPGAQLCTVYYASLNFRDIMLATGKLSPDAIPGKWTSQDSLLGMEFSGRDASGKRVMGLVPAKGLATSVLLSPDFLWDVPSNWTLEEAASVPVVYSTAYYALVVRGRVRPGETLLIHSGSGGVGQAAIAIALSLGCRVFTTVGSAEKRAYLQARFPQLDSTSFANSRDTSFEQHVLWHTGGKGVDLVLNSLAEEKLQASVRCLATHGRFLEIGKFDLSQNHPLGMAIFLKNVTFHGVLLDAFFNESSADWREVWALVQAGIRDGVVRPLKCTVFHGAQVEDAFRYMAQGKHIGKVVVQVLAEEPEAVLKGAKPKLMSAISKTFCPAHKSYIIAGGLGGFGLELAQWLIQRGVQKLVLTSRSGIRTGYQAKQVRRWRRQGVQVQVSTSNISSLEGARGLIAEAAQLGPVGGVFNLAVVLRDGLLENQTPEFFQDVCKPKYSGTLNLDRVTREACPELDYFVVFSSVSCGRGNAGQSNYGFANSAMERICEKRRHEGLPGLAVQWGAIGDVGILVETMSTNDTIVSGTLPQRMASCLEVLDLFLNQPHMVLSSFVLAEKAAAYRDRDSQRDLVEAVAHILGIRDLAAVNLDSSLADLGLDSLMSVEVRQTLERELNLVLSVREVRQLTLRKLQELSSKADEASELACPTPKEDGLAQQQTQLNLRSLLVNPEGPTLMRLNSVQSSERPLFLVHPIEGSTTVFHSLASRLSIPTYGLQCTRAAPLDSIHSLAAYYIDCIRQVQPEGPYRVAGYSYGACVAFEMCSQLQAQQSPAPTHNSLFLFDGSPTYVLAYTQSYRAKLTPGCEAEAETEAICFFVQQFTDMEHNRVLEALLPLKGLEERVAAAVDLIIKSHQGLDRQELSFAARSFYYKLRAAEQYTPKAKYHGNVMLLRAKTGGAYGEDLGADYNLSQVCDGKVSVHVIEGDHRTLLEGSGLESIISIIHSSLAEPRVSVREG
Chain of Retinoic acid receptor RXR-alpha (Homo sapiens) (P19793 whole entry, looked up): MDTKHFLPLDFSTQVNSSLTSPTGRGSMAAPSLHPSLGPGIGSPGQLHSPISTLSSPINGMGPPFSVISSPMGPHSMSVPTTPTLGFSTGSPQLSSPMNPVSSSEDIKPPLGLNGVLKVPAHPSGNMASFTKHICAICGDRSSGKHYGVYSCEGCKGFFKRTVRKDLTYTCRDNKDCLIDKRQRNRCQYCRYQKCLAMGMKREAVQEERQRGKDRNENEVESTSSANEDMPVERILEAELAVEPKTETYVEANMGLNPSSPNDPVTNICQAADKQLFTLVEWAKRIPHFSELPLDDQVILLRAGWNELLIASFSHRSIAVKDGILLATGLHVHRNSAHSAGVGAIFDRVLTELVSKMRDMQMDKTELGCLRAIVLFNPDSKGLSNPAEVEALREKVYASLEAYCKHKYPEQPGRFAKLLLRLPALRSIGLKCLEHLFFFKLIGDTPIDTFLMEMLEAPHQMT
Chain of Peroxisome proliferator-activated receptor gamma (Homo sapiens) (P37231 whole entry, looked up, the tested form may be a part): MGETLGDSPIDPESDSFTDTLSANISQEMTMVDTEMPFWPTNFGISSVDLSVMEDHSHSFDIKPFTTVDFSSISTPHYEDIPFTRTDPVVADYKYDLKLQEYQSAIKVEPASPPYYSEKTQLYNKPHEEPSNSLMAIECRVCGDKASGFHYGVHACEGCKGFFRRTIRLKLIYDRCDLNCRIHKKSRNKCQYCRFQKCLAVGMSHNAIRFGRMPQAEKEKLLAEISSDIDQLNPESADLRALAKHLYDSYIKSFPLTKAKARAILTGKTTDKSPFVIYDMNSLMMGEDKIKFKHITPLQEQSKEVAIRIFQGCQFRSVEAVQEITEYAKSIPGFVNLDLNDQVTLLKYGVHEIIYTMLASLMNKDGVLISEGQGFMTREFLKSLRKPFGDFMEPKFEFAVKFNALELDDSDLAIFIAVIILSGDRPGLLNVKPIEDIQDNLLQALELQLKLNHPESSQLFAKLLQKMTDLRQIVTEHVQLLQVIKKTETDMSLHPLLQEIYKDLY
Chain of Bile acid receptor (Homo sapiens) (Q96RI1 whole entry, looked up): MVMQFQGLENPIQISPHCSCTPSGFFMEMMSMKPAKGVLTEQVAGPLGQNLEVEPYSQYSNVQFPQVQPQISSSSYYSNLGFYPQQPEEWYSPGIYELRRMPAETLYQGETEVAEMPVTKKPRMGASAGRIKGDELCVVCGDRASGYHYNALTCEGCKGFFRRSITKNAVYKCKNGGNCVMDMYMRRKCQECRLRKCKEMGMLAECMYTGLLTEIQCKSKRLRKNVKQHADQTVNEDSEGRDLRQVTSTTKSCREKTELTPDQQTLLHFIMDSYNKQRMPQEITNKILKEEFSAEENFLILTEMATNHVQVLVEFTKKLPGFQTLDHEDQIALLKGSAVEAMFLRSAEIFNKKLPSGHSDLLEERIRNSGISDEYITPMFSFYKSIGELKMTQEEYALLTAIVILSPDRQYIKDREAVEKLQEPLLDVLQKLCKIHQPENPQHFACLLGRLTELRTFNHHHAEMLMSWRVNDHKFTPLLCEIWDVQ

As to `O=C(O)c1nc(Cl)ccc1Cl`, the molecule was classed as inactive in assay [1], in assay [2], in [3], in assay [4], in assay [5] and in assay [6]. For the same molecule, the outcome in assay [7] was inactive.
As usually defined, the AC50 is the concentration giving half of the maximal activity seen. For `CCCN(CCC)c1c([N+](=O)[O-])cc(S(N)(=O)=O)cc1[N+](=O)[O-]`, the molecule was classed as inactive in [8], in assay [3], in assay [5], in [6] and in assay [7]. The AC50 in [5] is 94.6 µM (active) and 74.2 µM (active); in assay [7], 96.1 µM (active).
For `CCCCOC(=O)c1ccccc1C(=O)OCCCC`, the outcome in [1], in assay [2], in [8], in [3], in [4] and in assay [5] was inactive. The molecule was called inactive in [6] and in assay [7].
On to `COc1cnc(OC)n2nc(NS(=O)(=O)c3c(OCC(F)F)cccc3C(F)(F)F)nc12`, for which the molecule was called inactive in [1], in assay [2], in assay [8], in assay [3], in assay [4] and in [5]. Also, the molecule was called inactive in [6] and in assay [7].
Turning to `N#CC(CCc1ccc(Cl)cc1)(Cn1cncn1)c1ccccc1` (configuration not stated), the molecule was called inactive in assay [8], in [3], in assay [9], in assay [10], in assay [12] and in [13]. Besides, the outcome in assay [15], in [16], in [17] and in [6] was inactive. The AC50 in [11] is 0.36 µM (active); in assay [14], 0.386 µM (active); in [18], 0.627 µM (active); in assay [4] it was 76.1 µM (active); in [5], 91.1 µM (active); in assay [7] it was 60.9 µM (active).
Take `CCc1nn(C)c(C(=O)NCc2ccc(C(C)(C)C)cc2)c1Cl`: the AC50 in assay [19] is 0.578 µM (active); in [2] it was 11.6 µM (active); in assay [5] it was 42.5 µM (active); in assay [7], 3.24 µM (active). In addition, the molecule was called inactive in [8], in assay [3], in assay [4] and in assay [6].
As to `CCNc1nc(Cl)nc(NC(C)C)n1`, the outcome in assay [1], in [2], in assay [8], in [3], in assay [9] and in assay [10] was inactive. Also, the molecule was classed as inactive in [11], in assay [13], in [14], in assay [15], in [16] and in [18]. The molecule was called inactive in assay [4], in assay [5], in [6] and in assay [7]. Moreover, the AC50 in assay [17] is 1.35 µM (active).
Turning to `N#Cc1cc(Br)c(O)c(Br)c1`, the molecule was classed as inactive in assay [8], in assay [3], in [4] and in assay [6]. Moreover, the AC50 in assay [5] is 8.13 µM (active); in assay [7] it was 10.1 µM (active).
